Experiment [1] can be described thus: Nuclear factor erythroid 2-related factor 2/antioxidant responsive element (Nrf2/ARE) small molecule agonists: qHTS cell viability counter screen in human keratinocytes (AID 1919968; active = well fitted curve in the direction sought with a large enough effect in the repeat runs; an effect the other way counts as inactive or inconclusive; note: nearly all actives have a fitted effect of over 55% in size; note: potency is the fitted concentration of half-maximal effect). The gist of the method:
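Cytotoxicity was multiplexed with the Nrf2/ARE luciferase assay in the same wells. Stably transfected HaCaT keratinocytes were treated with test compounds for 23 h at 37 C. Cell viability was then measured by CellTiter-Fluor fluorescence.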

Experiment [2] addresses Gonadotropin-releasing hormone receptor (Homo sapiens) (UniProt P30968). Kind of experiment: Human gonadotropin-releasing hormone receptor (GnRHR) small molecule agonists, calcium flux assay in GnRHR-HEK293 cells (AID 1920063). Note: nearly all actives have a fitted effect of over 35% in size. The gist of the method:
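Agonist activity was measured as intracellular calcium flux in HEK293 cells engineered to stably express human GnRHR. After dye loading for 1 hour at 37 C, compounds in DMSO were added and fluorescence was followed for 3 minutes.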
(In general: Calcium assays in cells follow changes in intracellular calcium, usually with a dye or a luminescent sensor.)

Experiment [3] addresses KiSS-1 receptor (Homo sapiens) (UniProt Q969F8). Kind of experiment: Human kisspeptin (KISS1R) small molecule agonists, calcium flux assay in KISS1R-HEK293 cells (AID 1920064; active = well fitted curve in the direction sought with a large enough effect in the repeat runs; an effect the other way counts as inactive or inconclusive). The gist of the method: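 Agonist activity is monitored as intracellular calcium rise in engineered HEK293 cells carrying human KISS1R. Cells are dye-loaded for 1 h at 37 C before compound addition, and fluorescence is recorded for 3 min.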

Experiment [4] in a line: G protein-coupled receptor (GPCR) small molecule agonists, calcium flux assay: HEK293 wild type cell line counter screen (AID 1920065). The gist of the method: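 Seed cells, incubate 18 h (37 C, 5% CO2); add calcium dye, 1 h at 37 C; pin-transfer compounds, ATP control or DMSO; read fluorescence 480/540 nm each second for 3 min.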
A short description of experiment [5]: p53 small molecule agonists, cell-based qHTS assay with human liver microsomes (AID 1963577). The gist of the method:
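p53RE-bla reporter cells were pre-incubated 5 h at 37 C, then treated with compounds plus human liver microsomes (0.5 mg/mL final) and NADPH (0.5 mg/mL final) for 16 h at 37 C. Beta-lactamase activity was read by LiveBLAzer fluorescence after 2 h at room temperature.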

A short description of experiment [6]: p53 small molecule agonists, cell-based qHTS assay with rat liver microsomes (AID 1963578). The gist of the method: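 p53RE-bla cells were exposed to compounds together with rat liver microsomes (0.5 mg/mL final) and NADPH (0.5 mg/mL final) for 16 h at 37 C, then read by LiveBLAzer beta-lactamase fluorescence after 2 h at room temperature.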
Experiment [7] is described as follows: p53 small molecule agonists, cell-based qHTS assay with human liver microsomes: qHTS cell viability counter screen (AID 1963579). Note: nearly all actives have a fitted effect of over 45% in size. Note: potency is the fitted concentration of half-maximal effect. The gist of the method: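 p53RE-bla cells (4,000/well) were pre-incubated 5 h at 37 C, then given compounds in DMSO plus human liver microsomes (0.5 mg/mL final) and NADPH (0.5 mg/mL final) for 16 h at 37 C. Viability was read by CellTiter-Glo luminescence.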
A general note: Quantitative high-throughput screening tests each substance at several concentrations.

Experiment [8] is described as follows: p53 small molecule agonists, cell-based qHTS assay with rat liver microsomes: qHTS cell viability counter screen (AID 1963580). Note: nearly all actives have a fitted effect of over 45% in size. The gist of the method:
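Cytotoxicity counter screen: intracellular ATP measured by CellTiter-Glo luminescence in the same wells as the beta-lactamase reporter read, on HCT-116 p53RE-bla cells exposed 16 h at 37 C to compounds with rat liver microsomes and NADPH, each 0.5 mg/mL final.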

The nature of experiment [9]: p53 small molecule agonists, cell-based qHTS assay: qHTS cell viability counter screen (AID 1963581). Note: nearly all actives have a fitted effect of over 45% in size. Note: potency is the fitted concentration of half-maximal effect. The gist of the method: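 Viability was counter-screened in parallel with the p53 agonist reporter by measuring intracellular ATP luminescence in the same HCT-116 p53RE-bla wells after 16 h compound treatment at 37 C.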
Experiment [10] is described as follows: p53 small molecule agonists, cell-based qHTS assay (AID 1963582; active = well fitted activation curve with a large enough effect in the signal ratio in the repeat runs, not every such curve was filed as active; the % refers to the signal ratio). The gist of the method:
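Cells carrying a p53-responsive bla reporter are treated with test compounds for 16 h at 37 C; beta-lactamase activity is then detected with LiveBLAzer B/G FRET substrate after 2 h at room temperature.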

Experiment [11] addresses 5-hydroxytryptamine receptor 2A (Homo sapiens) (UniProt P28223). Kind of experiment: 5-hydroxytryptamine receptor 2A (HTR2A) small molecule antagonists, cell-based qHTS assay (AID 1963586). Note: nearly all actives have a fitted effect of over 45% in size. The gist of the method: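 CHO cells stably expressing human HTR2A were plated for 18 h at 37 C, then loaded with calcium dye for 1 h. Compounds were preincubated 5 min at room temperature before DOI (4 nM solution) was added. Kinetic fluorescence was read for 3 min.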

For experiment [12] the target is unchanged. Kind of experiment: 5-hydroxytryptamine receptor 2A (HTR2A) small molecule agonists, cell-based qHTS assay (AID 1963587). Note: nearly all actives have a fitted effect of over 30% in size. The gist of the method:
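CHO cells stably expressing human HTR2A, plated 18 h, loaded with calcium dye 1 h at 37 C. Agonist mode: compounds added and intracellular calcium fluorescence recorded kinetically for 2 min at 1 sec intervals.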

For experiment [13], the target named is Muscarinic acetylcholine receptor M1 (Homo sapiens) (UniProt P11229). Kind of experiment: Cholinergic receptor muscarinic 1 (CHRM1) small molecule antagonists, cell-based qHTS assay (AID 1963588). Note: nearly all actives have a fitted effect of over 40% in size. The gist of the method:
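Compounds were tested at 15 concentrations in three independent runs. Dye-loaded CHRM1-CHO cells were exposed 5 min at room temperature before stimulation by acetylcholine added at 50nM. Intracellular calcium was read kinetically on FDSS for 3 min.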

Experiment [14] shares this target. Kind of experiment: Cholinergic receptor muscarinic 1 (CHRM1) small molecule agonists, cell-based qHTS assay (AID 1963589). Note: nearly all actives have a fitted effect of over 35% in size. The gist of the method: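 Cells were plated and incubated 18 h at 37 C/5% CO2, loaded with calcium dye for 1 h at 37 C, then treated with compounds in DMSO. Fluorescence was recorded kinetically at 1 sec intervals.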
Experiment [15] is described as follows: cAMP Responsive Elements (CRE) small molecule agonists, cell-based qHTS assay (AID 1963590). The gist of the method:
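Cells carrying a CRE-driven beta-lactamase reporter (HEK 293T) are seeded, incubated overnight (18 h), and treated with test compounds for 3 h at 37 C; reporter activity is then detected with a FRET substrate after 2 h at room temperature.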

Experiment [16] is described as follows: cAMP Responsive Elements (CRE) small molecule antagonists, cell-based qHTS assay (AID 1963591; active = well fitted inhibition curve with a large enough effect in the signal ratio in the repeat runs, not every such curve was filed as active; the % refers to the signal ratio). The gist of the method: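 Cells (CRE-bla HEK 293T, DMEM with 10% dialyzed FBS and 25 mM HEPES) are seeded and incubated 18 h. Compounds are added with NKH477 agonist at 0.25 uM final for 3 h, then FRET substrate for 2 h.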
Experiment [17] addresses Beta-2 adrenergic receptor (Homo sapiens) (UniProt P07550). Kind of experiment: Adrenergic beta2 receptor (ADRB2) small molecule antagonists, cell-based qHTS assay (AID 1963592). Note: series mostly up to about 92 µM; nearly all actives have a fitted effect of over 50% in size. The gist of the method: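 Assay format: CHO-ADRB2 cells, 18-20hr seeding at 37C/5% CO2, then compound plus 1nM isoproterenol agonist mix for 0.5hr RT. Homogeneous time-resolved fluorescence cAMP detection after 1hr, expressed as 665/615 nm ratio.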

Experiment [18] has the same target. Kind of experiment: Adrenergic beta2 receptor (ADRB2) small molecule agonists, cell-based qHTS assay (AID 1963593).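 Note: CHO cells stably overexpressing human ADRB2.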 The gist of the method: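 CHO cells stably over-expressing ADRB2 were plated overnight at 37C, then dosed with compounds plus a stimulation mix containing 100uM IBMX and 25uM Ro-20-1724 for 0.5hr at room temperature. cAMP was measured by HTRF competition, 1hr.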

The target in experiment [19] is D(2) dopamine receptor (Homo sapiens) (UniProt P14416). Kind of experiment: Dopamine D2 receptor (DRD2) small molecule agonists, cell-based qHTS assay (AID 1963594). Note: nearly all actives have a fitted effect of over 35% in size. The gist of the method: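 HEK293 cells stably expressing human DRD2, pre-treated with PDE inhibitor Ro20-1724 (0.1 mM final) and compound 10 min at room temperature, then stimulated with NKH477 (200nM […]) for 30 min. cAMP read by HTRF (665/620 nm).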
Chain of D(2) dopamine receptor (Homo sapiens) (P14416 whole entry, looked up): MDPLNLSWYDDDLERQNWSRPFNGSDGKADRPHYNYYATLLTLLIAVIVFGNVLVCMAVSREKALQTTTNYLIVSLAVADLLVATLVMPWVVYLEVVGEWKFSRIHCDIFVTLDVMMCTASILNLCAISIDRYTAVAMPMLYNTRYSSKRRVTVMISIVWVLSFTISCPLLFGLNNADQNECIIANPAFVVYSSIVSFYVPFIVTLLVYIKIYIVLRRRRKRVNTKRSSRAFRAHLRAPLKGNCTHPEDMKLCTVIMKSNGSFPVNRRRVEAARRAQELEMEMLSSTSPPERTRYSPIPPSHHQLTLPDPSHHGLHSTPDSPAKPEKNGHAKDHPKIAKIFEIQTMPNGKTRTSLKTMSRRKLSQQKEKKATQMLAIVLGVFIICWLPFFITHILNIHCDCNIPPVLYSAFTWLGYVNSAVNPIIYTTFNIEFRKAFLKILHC

Experiment [20] has the same target. Kind of experiment: Dopamine D2 receptor (DRD2) small molecule antagonists, cell-based qHTS assay (AID 1963595; active = well fitted inhibition curve with a large enough effect in the signal ratio in the repeat runs, with a control signal flat; the % refers to the signal ratio). The gist of the method:
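Antagonist mode in DRD2-HEK293 cells: after compound addition with 0.1 mM Ro20-1724, cells received quinpirole (12 nM) and NKH477 (200 nM) for 30 min at room temperature; HTRF cAMP read after 1 h detection.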

Unmarked numbers belong to inactive results. Inconclusive results are not listed. Activity calls are given as the source filed them. Unless noted, calls come from the whole dose curve.

Chain of KiSS-1 receptor (Homo sapiens) (Q969F8 whole entry, looked up): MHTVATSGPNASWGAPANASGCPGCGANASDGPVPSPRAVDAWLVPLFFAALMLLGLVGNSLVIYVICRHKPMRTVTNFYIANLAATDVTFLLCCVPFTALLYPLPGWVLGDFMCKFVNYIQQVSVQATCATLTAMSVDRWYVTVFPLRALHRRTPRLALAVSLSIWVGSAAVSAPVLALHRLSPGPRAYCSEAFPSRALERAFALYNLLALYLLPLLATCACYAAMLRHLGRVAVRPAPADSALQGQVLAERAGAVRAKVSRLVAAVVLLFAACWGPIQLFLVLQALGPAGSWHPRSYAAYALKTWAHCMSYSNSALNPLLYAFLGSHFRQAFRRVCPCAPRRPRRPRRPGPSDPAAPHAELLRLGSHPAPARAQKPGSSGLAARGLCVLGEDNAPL
Chain of Muscarinic acetylcholine receptor M1 (Homo sapiens) (P11229 whole entry, looked up): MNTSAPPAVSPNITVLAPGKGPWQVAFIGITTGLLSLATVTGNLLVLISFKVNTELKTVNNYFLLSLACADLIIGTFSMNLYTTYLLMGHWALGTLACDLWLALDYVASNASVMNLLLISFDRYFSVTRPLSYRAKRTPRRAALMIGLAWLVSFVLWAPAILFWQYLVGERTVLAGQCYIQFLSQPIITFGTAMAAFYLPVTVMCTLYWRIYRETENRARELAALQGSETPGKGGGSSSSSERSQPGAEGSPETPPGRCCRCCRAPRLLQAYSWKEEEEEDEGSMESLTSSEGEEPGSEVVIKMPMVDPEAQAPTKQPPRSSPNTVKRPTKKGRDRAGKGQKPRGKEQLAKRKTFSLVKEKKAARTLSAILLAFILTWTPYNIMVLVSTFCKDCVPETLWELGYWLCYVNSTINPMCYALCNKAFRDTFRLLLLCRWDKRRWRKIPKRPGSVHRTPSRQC
Chain of Beta-2 adrenergic receptor (Homo sapiens) (P07550 whole entry, looked up): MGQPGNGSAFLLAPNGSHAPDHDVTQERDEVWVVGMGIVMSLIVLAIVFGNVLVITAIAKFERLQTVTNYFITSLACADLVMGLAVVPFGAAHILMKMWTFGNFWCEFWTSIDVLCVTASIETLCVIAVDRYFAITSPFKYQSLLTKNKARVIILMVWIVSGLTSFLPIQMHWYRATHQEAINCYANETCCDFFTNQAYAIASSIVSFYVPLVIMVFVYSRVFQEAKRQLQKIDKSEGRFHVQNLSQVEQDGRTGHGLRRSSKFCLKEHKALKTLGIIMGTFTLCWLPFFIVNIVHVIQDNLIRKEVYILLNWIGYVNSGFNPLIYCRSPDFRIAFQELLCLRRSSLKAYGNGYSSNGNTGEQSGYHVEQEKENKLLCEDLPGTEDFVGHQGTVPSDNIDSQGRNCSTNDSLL
Chain of 5-hydroxytryptamine receptor 2A (Homo sapiens) (P28223 whole entry, looked up): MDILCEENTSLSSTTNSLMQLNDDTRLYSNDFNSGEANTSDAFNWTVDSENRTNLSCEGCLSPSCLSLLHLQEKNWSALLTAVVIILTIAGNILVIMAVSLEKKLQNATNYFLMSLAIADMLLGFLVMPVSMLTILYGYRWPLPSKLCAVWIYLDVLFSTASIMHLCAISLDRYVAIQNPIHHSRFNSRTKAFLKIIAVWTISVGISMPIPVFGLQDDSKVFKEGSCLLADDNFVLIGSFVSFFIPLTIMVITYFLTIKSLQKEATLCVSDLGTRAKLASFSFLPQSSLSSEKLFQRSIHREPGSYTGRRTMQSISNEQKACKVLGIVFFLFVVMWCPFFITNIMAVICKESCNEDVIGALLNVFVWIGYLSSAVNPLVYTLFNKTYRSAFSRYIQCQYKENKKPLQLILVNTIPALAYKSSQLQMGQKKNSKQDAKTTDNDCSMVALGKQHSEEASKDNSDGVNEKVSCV
Chain of Gonadotropin-releasing hormone receptor (Homo sapiens) (P30968 whole entry, looked up): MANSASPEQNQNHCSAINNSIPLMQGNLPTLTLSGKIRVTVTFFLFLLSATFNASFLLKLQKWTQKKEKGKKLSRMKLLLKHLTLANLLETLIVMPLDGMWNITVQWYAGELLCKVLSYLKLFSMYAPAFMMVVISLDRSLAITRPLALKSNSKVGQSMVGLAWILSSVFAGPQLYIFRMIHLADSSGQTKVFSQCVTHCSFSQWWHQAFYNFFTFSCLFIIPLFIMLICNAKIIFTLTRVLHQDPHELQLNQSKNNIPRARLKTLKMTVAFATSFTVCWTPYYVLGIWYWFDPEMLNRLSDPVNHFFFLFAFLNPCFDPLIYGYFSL

Take `CC(=O)Nc1ccccc1O`: the Potency entry in experiment [1], in [2], in experiment [3], in experiment [4], in [5] and in experiment [6] was “inactive” each time. In addition, the Potency result in experiment [7], in experiment [8], in experiment [9], in experiment [10], in experiment [11] and in experiment [12] was “inactive” each time. The Potency result in experiment [13], in experiment [14], in experiment [15], in experiment [16], in experiment [17] and in experiment [18] was “inactive” each time. Besides, the Potency result in [19] and in experiment [20] was “inactive” each time.

As to `O=C(O)c1cc(C(=O)O)cc(C(=O)O)c1`, the Potency result in experiment [1], in experiment [2], in [3], in experiment [4], in [5] and in experiment [6] was “inactive” throughout. Moreover, the Potency entry in experiment [7], in experiment [8], in experiment [9], in experiment [10], in experiment [11] and in experiment [12] was “inactive” in each case. In addition, the Potency result in [13], in experiment [14], in experiment [15], in experiment [16], in [18] and in experiment [19] was “inactive” each time.

With `CC(=O)OCC=C(C)C`, the Potency entry in experiment [1], in experiment [2], in experiment [3], in experiment [4], in experiment [5] and in experiment [6] was “inactive” throughout. The Potency result in experiment [7], in experiment [8], in [9], in [10], in experiment [11] and in experiment [12] was “inactive” in each case. The Potency entry in experiment [13], in experiment [14], in experiment [15], in experiment [16], in experiment [17] and in experiment [18] was “inactive” throughout. Also, the Potency entry in experiment [19] and in experiment [20] was “inactive” in each case.

Take `O=P(O)(O)OP(=O)(O)O`: the Potency result in [1], in [2], in experiment [3], in experiment [4], in experiment [5] and in experiment [6] was “inactive” throughout. Further, the Potency result in experiment [7], in experiment [8], in experiment [9], in [10], in experiment [11] and in experiment [12] was “inactive” in each case. Besides, the Potency entry in [13], in experiment [14], in [15], in experiment [16], in experiment [17] and in [19] was “inactive” each time. In addition, in [20], the Potency result was “inactive”.

On to `CC/C(=C(\c1ccc(O)cc1)c1ccc(OCCN(C)C)cc1)c1ccccc1`, for which the Potency in experiment [1] was 30.7 µM (active); in experiment [7], 20.5 µM (active); in experiment [9], 20.5 µM (active). In addition, the Potency result in experiment [4], in [11] and in [19] was “inactive” each time.

`Nc1c(Cl)cc(Cl)cc1[N+](=O)[O-]`: the Potency result in [1], in experiment [2], in experiment [3], in experiment [4], in experiment [5] and in experiment [6] was “inactive” throughout. Moreover, the Potency result in experiment [7], in experiment [8], in experiment [9], in experiment [10], in experiment [11] and in experiment [12] was “inactive” each time. Further, the Potency result in experiment [13], in experiment [14], in [15], in experiment [17], in experiment [18] and in experiment [19] was “inactive” each time. In experiment [20], the Potency entry is “inactive”.

With `C1C2OC2C2C1C1CC2C2OC12` (configuration not stated), the Potency result in experiment [1], in experiment [4], in [7], in experiment [8], in experiment [11] and in experiment [12] was “inactive” throughout. The Potency entry in experiment [14], in experiment [16], in experiment [17], in experiment [19] and in [20] was “inactive” each time.

As to `CC1=C(C(=O)O)N2C(=O)[C@@H](NC(=O)[C@H](N)c3ccc(O)cc3)[C@H]2SC1`, the Potency entry in experiment [1], in experiment [2], in [3], in [4], in experiment [5] and in experiment [6] was “inactive” in each case. In addition, the Potency result in [7], in experiment [8], in experiment [9], in experiment [10], in experiment [11] and in experiment [12] was “inactive” in each case. Also, the Potency result in experiment [13], in experiment [14], in [15], in experiment [16], in experiment [17] and in experiment [19] was “inactive” each time. Besides, in experiment [20], the Potency entry is “inactive”.
